# High-throughput results (PubChem BioAssay)
# MmCpn inh – inhibitors of Methanococcus maripaludis chaperonin TRiC (MmCpn) | 0.031% of 330,000 active | AID 504842 | Potency, µM (highest dose often 76.9 µM), without a hit: at the highest dose activity, negative = inhibition, actives largely listed as inhibitors | purified Mm-Cpn ATPase, ADP Transcreener TR-FRET; also: % is scaled to controls: 0 for no effect and ±100 for the full control effect; nearly all actives have a fitted effect of over 80% in size
#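 Compound-treated chaperonin, 25 nM final, turns over 10 uM ATP at 37°C for 30 min following a 10 min preincubation; ADP generated competes with ADP-d2 for Eu-cryptate antibody, lowering FRET.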
# Abeta yeast res – restores growth of yeast expressing A-beta42 peptide | Potency, µM (highest dose often 46.1 µM), actives largely listed as activators | yeast expressing A-beta42, growth rescue, OD600, 48 h; response scale: 0% DMSO, 100% iron-clioquinol control | 0.063% of 410,000 active | AID 1347071; also: nearly all actives have a fitted effect of over 55% in size
#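 Yeast A-beta toxicity model in growth medium with pinned compounds, 48 h at 30 C; growth read as absorbance at 600 nm. Normalized to FeCl3/clioquinol equimolar mix (positive) and DMSO (negative).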
# ClpP mod – qHTS Assay for Activators of ClpP | 1.9% of 340,000 active | Potency, µM (top dose mostly 57.5 µM), without a hit: at the top dose activity change, negative = active | purified B. subtilis ClpP, FRET peptide cleavage, 20 min | ATP-dependent Clp protease proteolytic subunit (Bacillus subtilis (strain 168)), P80244; active = well fitted falling curve with a large enough effect; inconclusive = small, poorly fitted or top-dose-only effect; inactive = no such curve, though single readings can be large or run the other way; also: the source files actives as falling curves though it sought activators and does not explain the sign; nearly all actives have a fitted effect of over 65% in size
# Target sequence (P80244 whole entry, looked up): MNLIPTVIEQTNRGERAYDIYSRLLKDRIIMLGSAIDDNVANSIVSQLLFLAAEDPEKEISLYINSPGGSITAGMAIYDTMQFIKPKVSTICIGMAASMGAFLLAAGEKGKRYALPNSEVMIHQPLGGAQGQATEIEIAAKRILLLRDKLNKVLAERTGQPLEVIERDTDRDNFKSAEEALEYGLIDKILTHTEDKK
#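 ClpP 10 microg/mL final, pH 8 Tris/KCl buffer with BSA, glycerol, Tween-20; compound pinned in; FRET-FV substrate; RT 20 min; Ex320/Em430; ΔFRET vs ADEP 5.8 microM, DMSO, no enzyme.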
# aSyn yeast inh – rescues yeast growth from alpha-synuclein toxicity | Yeast expressing alpha-synuclein, growth rescue, BacTiter-Glo, 24 h | Potency, µM (top dose mostly 46.1 µM), for the others: at the top dose growth rescue (activation), hits mostly activators | 0.14% of 370,000 active; also: % of control where 0% means no effect; nearly all actives have a fitted effect of over 65% in size
#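 Screening used galactose-induced yeast with toxic alpha-synuclein levels, exposed to compound for 24 hr at 30 deg C. Cell growth, read with BacTiter-Glo luminescence, gave the measured signal.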
# FUS suppressor – FUS proteinopathy suppression in yeast; S. cerevisiae FUS-expressing, growth rescue, OD600, 24 h; Potency, µM (highest dose often 76.6 µM), actives largely listed as activators; 0.24% of 390,000 active;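 also: plate controls were DMSO vehicle for no effect and reference control for full effect; nearly all actives have a fitted effect of over 55% in size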
#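 Cultures pregrown in 2.5% raffinose medium are shifted to minimal medium containing 2% galactose to express toxic FUS. Compounds are tested at several concentrations. After 24hr at 30C, growth is quantified at 600 nm absorbance.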
# TDP43 rescue – TDP-43 toxicity inhibition in yeast; TDP-43 expressing yeast growth rescue, BacTiter-Glo, 24 h; 1.8% of 410,000 active; Potency, µM (series often up to 46.1 µM), for inactives: top-dose growth rescue (activation), actives largely listed as activators; also: % of control where 0% means no effect; nearly all actives have a fitted effect of over 50% in size
#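 Growth rescue of TDP-43-toxic yeast measured as ATP luminescence (BacTiter-Glo). Cells grown to mid-log in raffinose, induced in galactose at OD600=0.02, exposed to compound 24 hr at 30 deg C.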
# Starred values were filed as active, the others as inactive; i = inactive; ? = inconclusive; · = not tested or not shown; ! = a repeat was not active; [ ] = dose if it differs, or a comment. Hits are enriched below; roughly 3.6% of the tested compounds scored in any of these assays. Unless noted, calls follow the shape of the dose curve; as a rule, active = well fitted curve in the direction sought with a large enough effect; inconclusive = small, poorly fitted or top-dose-only effect, or another doubt; inactive = no such curve, though single readings can be large; an effect the other way counts as inactive or inconclusive. Potency is read from the fitted curve at half-maximal effect.
SMILES,MmCpn inh,Abeta yeast res,ClpP mod,aSyn yeast inh,FUS suppressor,TDP43 rescue
N#Cc1c(C(F)(F)F)cc(-c2cccs2)nc1SCc1cccnc1,0.5%,i,8.91µM*,0.0%,i,-1.8%
O=C(C[N+]1(CC(O)c2ccccc2)CCCCC1)c1ccccc1 (stereo not drawn),·,·,-2.4%,·,·,·
N#Cc1nc(-c2ccccc2)oc1NCc1ccco1,-3.4%,i,4.8%,-0.8%,i,24.7%
CC(=O)c1cccc(-c2ccnc3c2CC(C(=O)Nc2cccc(OC(F)(F)F)c2)O3)c1 (stereo not drawn),·,?,0.8%,24.2%,i,35.5µM*
COc1ccc(OC)c(NS(=O)(=O)c2ccc(Br)s2)c1,2.0%,i,0.1%,·,i,22.4µM*
COc1ccccc1-c1cc(C(=O)N2CCN(c3ccccc3OC)CC2)no1,2.0%,i,-1.6%,19.1%,i,17.8µM*
CCn1cnc2cc(NCc3cccc(OC)c3O)ccc21,-2.0%,i,31.6µM*,10.4%,i,-9.0%
CCC(C)Sc1nnc(NC(=O)c2ccco2)s1 (stereo not drawn),·,i,-0.6%,-24.0%,i,12.6µM*
CC(Sc1nnnn1-c1ccc(Cl)cc1)C(=O)NCC(=O)Nc1ccc(F)c(F)c1F (stereo not drawn),-2.5%,i,25.1µM*,-2.8%,·,0.5%
COc1ccc(CCC(=O)N2CCN(c3cccc(C)c3C)CC2)cc1,1.4%,i,·,22.4%,i,?
CCc1nn(CCCC(=O)NC2CCCCC2C)c(=O)c2cc3occc3n12 (stereo not drawn),·,i,-1.7%,4.4%,i,22.4µM*
Cc1ccc(/C=C/c2nnc(-c3cccs3)o2)cc1,0.7%,i,8.91µM*,-7.3%,i,-6.0%
Cc1ccc(O)c(CC(C)C)n1,-3.0%,i,3.55µM*,-2.2%,i,-13.3%
O=C(Cn1c(=O)n(Cc2ccco2)c(=O)c2sc3ccccc3c21)Nc1ccccc1C(F)(F)F,·,i,4.1%,·,i,5.6%
Cc1ccc(NC(=O)c2ccoc2C)cc1C,-1.2%,i,1.2%,-1.2%,i,-17.2%
CCCNC(=O)N(C)C[C@@H]1Oc2cc(C#C[C@H](C)O)ccc2S(=O)(=O)N([C@H](C)CO)C[C@H]1C,·,i,-2.2%,5.01µM*,i,5.7%
COc1ccc(/C=C/C(=O)c2ccc[nH]2)c(OC)c1OC,-0.6%,i,-3.0%,0.3%,i,14.1µM*
CCOC(=O)c1c(-c2ccc(F)cc2)csc1NC(=O)c1c(-c2ccccc2)noc1C,-3.8%,i,20µM*,-2.0%,i,16.9%
CC(=O)Nc1ccccc1OCC(=O)NCCc1ccc(Cl)cc1Cl,-1.9%,i,31.6µM*,1.4%,i,12.4%
Cn1c(C(=O)NCc2ccccc2F)cc2oc3ccccc3c21,·,i,4.5%,·,i,4.7%
COc1ccc(CNC(=O)C(C)n2c(=O)cc(C)c3c(C)nn(-c4ccccc4)c32)cc1 (stereo not drawn),·,i,-7.0%,·,i,22.8%
COCCn1nnnc1CN(Cc1ccco1)Cc1cc2cc3c(cc2[nH]c1=O)OCO3,0.3%,i,28.2µM*,-14.7%,?,0.0%
CCn1c2ccccc2c2cc(NC(=O)COC(=O)c3cc(Cl)cc(Cl)c3)ccc21,·,·,·,·,i,·
Cc1ccc(/C=N/n2cc(-c3ccccc3)[nH]c2=S)s1,0.0%,4.47µM*,-14.8%,-2.4%,i,24.5%
O=C(Nc1ncc2c(n1)-c1ccccc1OC2)c1ccc(F)cc1,-6.6%,i,·,-1.1%,i,18.1%
SMILES,MmCpn inh,Abeta yeast res,ClpP mod,aSyn yeast inh,FUS suppressor,TDP43 rescue
CCOc1ccc(-c2cn(-c3ccc(C)cc3)c(SCC(=O)Nc3ccc(C)cc3)n2)cc1,·,i,-3.2%,·,i,0.0%[9.22 µM]
CC(=O)NC(CCS(C)(=O)=O)C(=O)Nc1ccccc1Cl (stereo not drawn),0.3%,i,15.8µM*,-9.5%,i,-4.3%
COc1ccc(OC)c(-c2csc(NC(=O)Cc3ccccc3)n2)c1,0.1%,i,·,-5.8%,i,?
COc1cccc(-c2nn(-c3ccc(C)cc3)cc2C(=O)N(C)CC(=O)Nc2cccc(F)c2)c1,-14.3%,i,-17.4%,1.3%,·,22.4µM*
c1ccc(-c2nc3ccccc3c3nncn23)cc1,-2.3%,i,0.6%,-0.1%,i,?
O=C(COc1ccccc1Cl)Nc1ccc(N2CCN(C(=O)c3ccccc3)CC2)cc1,-0.3%,i,0.3%,0.1%,i,22.4µM*
Cc1cccc(NC(=O)CO/N=C/c2ccc3c(c2)OCO3)c1,-3.5%,i,-4.1%,3.5%,·,0.2%
COc1ccc2c(COC(=O)[C@@H]3CCCN3S(=O)(=O)c3ccc(Cl)cc3)cc(=O)oc2c1,-12.5%,i,25.1µM*,6.7%,?,-6.6%
CCc1ccc2ncc3c(-c4ccc(F)cc4)nn(CC(=O)NCc4ccccc4)c3c2c1,·,i,-7.6%,·,i,5.9%
CCC1Oc2ccccc2N(CC(=O)NCc2cc(OC)ccc2OC)C1=O (stereo not drawn),·,i,-0.9%,·,i,13.5%
COC(=O)c1[nH]c2ccc(C)cc2c1NC(=O)CN1CCN(c2ccccc2)CC1,1.4%,i,22.4µM*,-1.0%,i,19.6%
CCCOc1ccc(C(=O)c2nc3c(n2O)CCCC3)cc1,1.4%,i,-0.8%,·,i,12.6µM*
Oc1ccccc1-c1cc(-c2ccc(F)cc2)n[nH]1,0.0%,i,2.0%,-16.8%,i,3.55µM*
C=CCn1c(=NC(=O)c2ccco2)sc2cc(C(=O)OCC)ccc21,-0.2%,i,22.4µM*,-12.4%,i,8.9%
C[C@H]1[C@@H](NC(=O)c2ccc(Cl)cc2)CC[C@@]23CCCN2C(=O)CCC[C@@H]13,·,·,·,·,i,·
Cc1ccc2c(c1)-c1c(cnn1CC(=O)NC(C)CCc1ccco1)CO2 (stereo not drawn),-2.2%,i,-1.9%,-2.0%,i,26.8%
COC(=O)c1sc(S(=O)(=O)Nc2ccc(C)cc2)c(C(=O)OC)c1C,-1.2%,i,-1.0%,5.4%,i,20µM*
CCN(C(=O)Cn1cnc2c1c(=O)n(C)c(=O)n2C)c1ccccc1C,·,i,-2.4%,·,i,21.3%
COc1ccc(CCNC(=O)c2ccc3c(c2)N(Cc2ccccc2F)C(=O)c2ccccc2S3(=O)=O)cc1OC,·,i,3.3%,·,20µM*,-19.0%
COc1ccccc1N1CCN(C(=O)CCSCc2ccccc2F)CC1,0.7%,i,-1.6%,-0.4%,i,20µM*!
